# Assay outcomes from PubChem BioAssay.
# This is a sample that favours compounds with a hit; in the whole collection about 19% have one here.
# TDP1 cell CPT – growth inhibition of DT40 Tdp1-/-;hTDP1 cells with camptothecin (screen for TDP1 inhibitors) | chicken DT40 Tdp1-/-;hTDP1 cells + 20 nM CPT, ATP luminescence, 48 h | AID 686979 | Potency, µM (series often up to 46.2 µM), for inactives: at the top dose activity change, negative = growth inhibition, most hits filed as inhibitors | 420,000 tested, 12% active; note: potency is the fitted concentration of half-maximal effect; % is set by controls: 0 for no effect and ±100 for the full control effect; nearly all actives have a fitted effect of over 55% in size
#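 Chicken DT40 Tdp1-/- cells stably complemented with human TDP1 were seeded at 400 cells/well in medium containing 20 nM camptothecin, exposed to pin-transferred compounds, and grown at 37 °C for at least 48 hr. Viability was read as ATP luminescence.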
# ASM inhibitor – human S-ASM enzyme inhibition; P17405; placental ASM, HMU-PC fluorogenic substrate, 60 min; Potency, µM (highest dose often 57.5 µM), for the others: top-dose activity change, negative = inhibition, usual class: inhibitors; 340,000 tested, 0.006% active; AID 504937; note: potency is the fitted concentration of half-maximal effect
# Target sequence (P17405 47-631 limits assumed): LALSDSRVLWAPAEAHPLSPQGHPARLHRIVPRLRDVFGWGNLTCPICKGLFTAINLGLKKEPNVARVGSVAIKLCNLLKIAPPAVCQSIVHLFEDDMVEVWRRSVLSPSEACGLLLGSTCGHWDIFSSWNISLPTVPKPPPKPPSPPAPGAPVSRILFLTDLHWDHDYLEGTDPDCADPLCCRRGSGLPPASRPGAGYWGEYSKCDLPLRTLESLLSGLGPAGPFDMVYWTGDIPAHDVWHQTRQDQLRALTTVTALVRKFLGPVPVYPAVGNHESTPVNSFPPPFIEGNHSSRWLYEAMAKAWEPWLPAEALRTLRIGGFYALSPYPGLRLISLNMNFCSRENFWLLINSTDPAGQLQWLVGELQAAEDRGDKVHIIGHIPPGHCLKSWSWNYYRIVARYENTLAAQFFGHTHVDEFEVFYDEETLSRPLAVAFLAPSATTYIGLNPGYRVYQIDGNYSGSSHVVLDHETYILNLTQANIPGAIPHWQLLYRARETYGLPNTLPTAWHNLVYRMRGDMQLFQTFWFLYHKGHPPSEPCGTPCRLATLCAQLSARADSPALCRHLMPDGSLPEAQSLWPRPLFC
#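 Human placenta-derived ASM preincubated with compound 10 min at room temperature, then reacted with 9 uM (final) fluorogenic HMU-PC substrate for 60 min at 37 C. Stop solution raises pH to 10; fluorescence read at Ex 386/Em 447 nm.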
# IL-1B inflam inh – inflammasome signaling inhibition, IL-1 beta readout; THP-1 LPS/ATP IL-1B secretion, AlphaLISA, 16 h; stronger effect = lower value; 360,000 tested, 4.7% active; activity change, % at 57.5 µM; in the data active = activity change below about -50%; inconclusive = mostly about -30% to -49%; note: % is set by controls: 0 for no effect and ±100 for the full control effect
#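 Secreted IL-1B measured by AlphaLISA bead assay after 16 h compound exposure of THP-1 cells; compounds (final up to 57.5 uM) added 1 h before LPS (250 ng/mL) and ATP (1.25 mM) stimulation; lower signal means less secretion.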
# HepG2 viability – counter-screen for TGF-b inhibitors: cytotoxicity in HepG2 cells | HepG2 CAGA-GFP viability, ATP luminescence, 18 h | Potency, µM (series often up to 46.1 µM), without a hit: top-dose activity change, negative = cytotoxicity, usual class: cytotoxic | 410,000 tested, 0.76% active | AID 588856; note: potency is the fitted concentration of half-maximal effect
#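 CellTiter-Glo luminescence gave cytotoxicity after 18 hours at 37 degrees C. The cells were HepG2 CAGA-GFP in 1% FBS DMEM, stimulated with 500 pg/mL TGF-beta after compound addition. %Activity was normalised to no-cell wells (complete cell-killing) and DMSO (no toxicity), and curves were fitted and classified.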
# TGFb inhibitor – blocks TGF-b signaling; HepG2 CAGA-GFP TGF-b/SMAD3 reporter, GFP fluorescence, 18 h; TGF-beta stimulated, 500 pg/mL final; Potency, µM (titrated, usually from 46.1 µM), for the others: at the top dose activity, negative = inhibition, usual class: inhibitors; 410,000 tested, 1.2% active; AID 588855; note: potency is the fitted concentration of half-maximal effect; % is set by controls: 0 for no effect and ±100 for the full control effect; nearly all actives have a fitted effect of over 65% in size
#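 Inhibition of TGF-beta-driven CAGA-GFP reporter expression in HEPG2 cells is measured by cellular GFP fluorescence after 18 h stimulation with 500 pg/mL recombinant TGF-beta in 1% FBS medium at 37 degrees C.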
# TDP1 cell noCPT – qHTS for Inhibitors of human tyrosyl-DNA phosphodiesterase 1 (TDP1): qHTS in cells in absence of CPT. 420,000 tested, 15% active. Potency, µM (doses to about 46.2 µM), for inactives: at the highest dose activity change, negative = growth inhibition, hits mostly inhibitors. DT40 Tdp1-/- hTDP1 cells, no CPT, ATP luminescence, 48 h. AID 686978, 2013; note: potency is the fitted concentration of half-maximal effect; % is set by controls: 0 for no effect and ±100 for the full control effect; nearly all actives have a fitted effect of over 55% in size
#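 Compound effects on proliferation are scored in DT40 Tdp1-/-;hTDP1 cells in the absence of CPT. ATP levels (CellTiter-Glo luminescence) are recorded after a ≥48 hr, 37 °C incubation.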
# Numbers without * were called inactive; i = inactive; ? = inconclusive; . = not tested or not shown; [ ] = dose if it differs, or a comment. Unless noted, calls come from the whole dose curve; as a rule, active = well fitted curve in the direction sought with a large enough effect; inconclusive = small, poorly fitted or top-dose-only effect, or another doubt; inactive = no such curve, though single readings can be large; an effect the other way counts as inactive or inconclusive.
SMILES,TDP1 cell CPT,ASM inhibitor,IL-1B inflam inh,HepG2 viability,TGFb inhibitor,TDP1 cell noCPT
COc1cc(OC)c(OC)cc1/C=C/C(=O)c1ccc(NS(=O)(=O)c2ccc(C)cc2)cc1,?,-5.9%,-59.9*,-7.2%,?,?
CCN(CC)S(=O)(=O)c1ccc(S(=O)(=O)N(CC(=O)Nc2ccccc2)Cc2ccco2)cc1,17.8µM*,-13.4%,5.8,-19.0%,-18.0%,?
CCCCn1c(=NC(=O)c2cccnc2)c(C#N)cc2c(=O)n3cccc(C)c3nc21,-3.1%,367.9%,19.4,-0.7%,11.0%,?
O=C(NCCCNC(=O)c1cc(Cl)ccc1Cl)c1ccccn1,-1.5%,1.6%,-12.6,-19.7%,1.0%,0.2%
CCc1cc[n+](-c2nc3ccccc3nc2C(=C=[N-])C#N)cc1,-6.3%,-0.5%,3.3,-0.9%,-1.2%,-0.5%
COc1cccc(N(CC(=O)Nc2ccccc2C(=O)N2CCCC2)S(C)(=O)=O)c1,1.8%,-2.3%,16.0,-24.2%,?,-5.7%
O=C(N=NC(=O)c1ccc2c(O)n(CC3CCCO3)c(O)c2c1)c1cccnc1 (stereo unspecified),11.6%,3.2%,0.9,0.0%,4.8%,2.9%
CCn1ccc2c(OCC(=O)Nc3ccccc3C(F)(F)F)cccc2c1=O,14.6µM*,.,.,-7.7%,-18.5%,20.6µM*
COCc1ccc(O)c2ncccc12,4.61µM*,-1.7%,118.2,-77.2%,1.58µM*,4.61µM*
CN1CCN(CCCNC(=O)Cn2ncc3c4ccccc4n(C)c3c2=O)CC1,-3.8%,4.1%,-1.6,9.2%,18.4%,-2.0%
Cc1c(C)c2cccnc2c2ncccc12,1.84µM*,-6.7%,-3.9,-35.0%,10µM*,1.46µM*
CC(C)NC(=S)NC(c1ccccc1)(c1ccccc1)c1ccccc1,?,-1.3%,-1.3,-25.7%,?,23.1µM*
COCCn1nnnc1C(C(C)C)N(Cc1ccccc1)Cc1cc2cc(OC)ccc2[nH]c1=O (stereo unspecified),?,10.1%,-55.8*,-5.6%,?,16.4µM*
COc1ccc(NC(=O)C2CC(=O)n3cnnc3S2)cc1 (stereo unspecified),2.31µM*,0.4%,-3.8,-9.3%,3.9%,4.61µM*
Cc1cc(C)cc(OCCn2c(CCNC(=O)C3CCCCC3)nc3ccccc32)c1,?,.,.,0.2%,-1.9%,?
CC(C)C(NC(=O)Cc1ccccc1)C(=O)N1CCN(c2cccc(Cl)c2)CC1 (stereo unspecified),4.61µM*,1.6%,-4.2,-30.5%,?,3.26µM*
C[C@@H](NC(=O)c1ncn(Cc2ccccc2)c1C(=O)N[C@H](C)c1ccccc1)c1ccccc1,-1.9%,1.4%,-14.8,-22.6%,-5.5%,?
Cc1nc([N+](=O)[O-])c(Sc2nc3ccccc3[nH]2)n1Cc1ccccc1,8.2µM*,-3.5%,-105.3*,-31.7%,-50.3%,11.6µM*
Fc1ccc(C(Nc2ccccc2Cl)c2nnc(-c3ccccc3Cl)o2)cc1 (stereo unspecified),?,.,.,-18.4%,-5.5%,20.6µM*
NS(=O)(=O)c1ccc(N2N=C(c3ccc(Br)cc3)CC2c2ccc(F)cc2)cc1 (stereo unspecified),?,i,-75.9*,20µM*,?,?
Cc1ccc(NC(=O)CSc2nc3ccccc3n2CC(=O)N(C)C2CCCCC2)cc1C,?,.,.,-17.3%,-17.3%,18.4µM*
CC(C)(C)OC(=O)N1C2C=CC1C1=COCCN1C2=O (stereo unspecified),.,.,.,-24.2%,-0.5%,.
CCCCCCCC[n+]1cccc(C(=O)N(CC)CC)c1,-25.7%,-0.2%,-6.1,13.2%,16.4%,?
Cc1cccc(N2CCN(CC(O)COc3ccc(Cl)cc3)CC2)c1 (stereo unspecified),?,-1.0%,?,0.3%,8.6%,13µM*
Cc1[nH]cnc1C(=O)N/N=C/c1ccc([N+](=O)[O-])s1,11.6µM*,-0.4%,16.9,-132.8%,-20.4%,10.3µM*
SMILES,TDP1 cell CPT,ASM inhibitor,IL-1B inflam inh,HepG2 viability,TGFb inhibitor,TDP1 cell noCPT
COc1ccc(-c2nc(CS(=O)CC(=O)N3CCN(C)CC3)c(C)o2)cc1 (stereo unspecified),-8.9%,6.4%,0.5,-1.9%,1.2%,24.0%
COc1ccc(-c2nc3ccc(C)cn3c2Cc2cccc(F)c2)cc1OC,?,.,-14.7,-21.9%,?,20.6µM*
Cc1ccccc1CN(C)CC(=O)Nc1cccc(S(=O)(=O)N(C)c2ccccc2)c1,20.6µM*,0.2%,16.7,-15.8%,-2.9%,16.4µM*
COc1ccc(S(=O)(=O)N2CCOCC2)cc1NC(=O)CSc1cccc[n+]1[O-],-18.4%,5.2%,-4.0,0.4%,7.6%,14.2%
CC(C)(C)C(=O)Nc1cccc(C(=O)c2cccc(NC(=O)C(C)(C)C)c2)c1,?,0.0%,-1.3,-0.5%,-33.4%,8.2µM*
O=C1c2ccc(-c3ccc(Cl)c(C(F)(F)F)c3)cc2S(=O)(=O)c2cccc(C(=O)N3CCN(c4ccc(Cl)cn4)CC3)c21,?,0.2%,-15.0,-0.4%,13.2%,13µM*
Cc1cc(NNC(=O)c2cccc(C(F)(F)F)c2)nc2c1c(C)nn2C,10.3µM*,4.9%,-1.9,-21.3%,?,5.8µM*
COc1cccc(NC(=O)CN(C)C(=O)c2cc(C)on2)c1,-3.5%,2.8%,14.7,-19.0%,12.7%,22.3%
COc1cccc(C2C(C(=O)OC(C)C)=C(C)N=c3s/c(=C\c4ccc(C(=O)O)cc4)c(=O)n32)c1 (stereo unspecified),-20.5%,0.7%,-7.5,-0.7%,1.2%,18.4µM*
NC1=NC[C@H](CC2CCCCC2)N1CCc1cc(C(F)(F)F)cc(C(F)(F)F)c1,5.8µM*,-19.6%,-27.5,20µM*,?,7.31µM*
COC(=O)c1ccc2nc(-c3ccc(F)cc3)c(Cc3cccc(Cl)c3)n2c1,?,.,30.3,.,.,18.4µM*
CCN(CC)Cc1c(C(=O)N/N=C/c2ccc(OCc3ccccc3C)cc2)nnn1-c1nonc1N,?,-20.4%,-23.7,-4.3%,-20.7%,?
CS(=O)(=O)c1cc([N+](=O)[O-])c(Sc2nc3ccccc3[nH]2)c([N+](=O)[O-])c1,2.91µM*,-2.7%,9.8,-50.2%,?,4.61µM*
O=C(CSc1nncs1)Nc1cccc2ccccc12,3.7%,3.5%,15.9,-2.4%,0.3%,-5.1%
